# An excerpt weighted towards active compounds, which were near 2.9% of everything screened.
# LYPLA1 inh – LYPLA1 inhibitors, primary screen, counter-screen for PME1 inhibitor project, biochemical, fluorescence polarization, FP-Rh probe ABPP | inhibition, % at 5.9 µM | AID 2174, 2009 | 0.16% of 320,000 active | recombinant LYPLA1;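 active = inhibition above the mean of all tested compounds plus 3 SD, set per campaign, cut at about 14% in these data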;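 also: inhibitors block serine hydrolase probe labeling of LYPLA1 so polarization falls; 0% = enzyme with DMSO and 100% = wells lacking LYPLA1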
# Target sequence (O75608 whole entry, looked up): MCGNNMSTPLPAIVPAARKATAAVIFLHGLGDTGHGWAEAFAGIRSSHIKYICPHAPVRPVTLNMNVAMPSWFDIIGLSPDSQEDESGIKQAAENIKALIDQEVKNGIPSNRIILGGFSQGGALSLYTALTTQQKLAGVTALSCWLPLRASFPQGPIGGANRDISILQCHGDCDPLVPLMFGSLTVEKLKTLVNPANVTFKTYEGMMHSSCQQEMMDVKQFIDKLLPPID
# LYPLA2 counter – LYPLA2 inhibitors, primary screen, counter-screen for PME1 inhibitor project, biochemical, fluorescence polarization, FP-Rh probe ABPP. Acyl-protein thioesterase 2 (Homo sapiens), O95372. recombinant LYPLA2. inhibition, % at 5.9 µM. 0.38% of 320,000 active. AID 2177, 2009;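 active = inhibition above the screen-wide mean plus 3 SD, limit set per campaign, cut at about 26% in these data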;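 also: 0% = LYPLA2 with DMSO and 100% = wells lacking LYPLA2 enzyme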
# Target sequence (O95372 whole entry, looked up): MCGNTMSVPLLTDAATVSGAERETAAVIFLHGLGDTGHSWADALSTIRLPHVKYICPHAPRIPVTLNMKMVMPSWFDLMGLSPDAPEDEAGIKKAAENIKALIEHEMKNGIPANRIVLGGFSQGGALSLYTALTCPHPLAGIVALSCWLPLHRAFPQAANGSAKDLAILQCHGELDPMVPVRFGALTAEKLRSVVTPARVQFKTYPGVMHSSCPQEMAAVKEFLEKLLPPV
# PAFAH1B2 inh – PAFAH1B2 enzyme inhibitors, primary screen, biochemical, fluorescence polarization, human | 1.2% of 340,000 active | recombinant PAFAH1B2, FP-rhodamine activity probe | inhibition, % at 3.39 µM;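 active = inhibition above the mean of all tested compounds plus 3 SD, cut at about 24% in these data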;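 also: 0% = enzyme with DMSO and 100% = wells lacking PAFAH1B2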
# pPAFAH FP inh – pPAFAH enzyme inhibitors, primary screen, biochemical, fluorescence polarization, human | Platelet-activating factor acetylhydrolase (Homo sapiens), Q13093 | recombinant pPAFAH, FP-rhodamine probe fluorescence polarization | inhibition, % at 3.39 µM | 1.5% of 330,000 active | AID 463082, 2010;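 active = inhibition above the mean inhibition across the screen plus 3 SD, cut at about 25% in these data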;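 also: inhibitors block binding of the rhodamine activity-based probe so polarization drops; 0% = enzyme with DMSO and 100% = wells lacking pPAFAH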
# PAFAH1B3 inh – PAFAH1B3 enzyme inhibitors, primary screen, biochemical, fluorescence polarization, human; AID 492972, 2010; inhibition, % at 3.39 µM; 0.28% of 340,000 active; recombinant PAFAH1B3, FP-rhodamine probe; Platelet-activating factor acetylhydrolase IB subunit alpha1 (Homo sapiens), Q15102;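 active = inhibition above the screen-wide average of all tested compounds plus 3 SD, cut at about 25% in these data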;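 also: 0% = enzyme with DMSO only and 100% = wells lacking PAFAH1B3 protein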
# PAFAH2 FP inh – PAFAH2 enzyme inhibitors, primary screen, biochemical, fluorescence polarization, human; AID 492956, 2010; 0.99% of 340,000 active; Platelet-activating factor acetylhydrolase 2, cytoplasmic (Homo sapiens), Q99487; recombinant PAFAH2, FP-rhodamine activity probe; inhibition, % at 3.39 µM;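 active = inhibition above the mean over all tested compounds plus 3 SD, cut at about 30% in these data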;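 also: inhibitors block probe labeling of enzyme so polarization drops; 0% = enzyme with DMSO and 100% = wells lacking PAFAH2 protein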
# PAFAH2 confirm – PAFAH2 enzyme inhibitors, confirmation, biochemical, fluorescence polarization, human | inhibition, % at 3.39 µM | recombinant PAFAH2, FP-rhodamine activity probe | 65% of 2,300 active | shares compounds with PAFAH2 FP inh;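 active = mean inhibition over three repeats above a set limit taken from the earlier primary screen, cut at about 30% in these data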;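 also: inhibitor blocks binding of rhodamine activity probe so polarization falls; 0% = enzyme with DMSO and 100% = wells lacking PAFAH2 protein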
# The depositor's hits bear a star; x = no result given.
SMILES,LYPLA1 inh,LYPLA2 counter,PAFAH1B2 inh,pPAFAH FP inh,PAFAH1B3 inh,PAFAH2 FP inh,PAFAH2 confirm
O=C(NC1CC2CCCC(C1)N2C(=S)NCCc1ccccc1)C1CC1 (stereo unspecified),1,4,1,5,12,4,x
Cn1c(CCN2CCOCC2)nc2cc(NC(=O)COc3ccc([N+](=O)[O-])cc3)ccc21,2,5,2,3,6,10,x
O=C1c2ccccc2[C@@H]2C[C@@H](O)[C@H](Nc3ccccc3)CCN12,x,x,3,-1,7,13,x
CC(=O)c1cccc(NC(=O)c2onc(C)c2Cl)c1,5,0,2,2,7,13,x
O=C(c1ccc2oc(Cc3ccc(Cl)cc3)nc2c1)N1CC[C@H](O)C1,0,4,7,6,4,71*,63*
Cc1ccc(C(=O)NNC(=O)c2ccc(Br)s2)cc1S(=O)(=O)N1CCOCC1,0,-3,1,5,4,39*,-4
CC(=O)Nc1cccc(C(=O)OCC(=O)NC2CCCCCCC2)c1,-3,-4,-1,-16,9,84*,84*
CC(=O)Oc1ccc2oc(C)c(C(=O)N3CCOCC3)c2c1,-4,-6,-3,2,-5,-4,x
Cc1ccccc1OCC(=O)N/N=C/c1cccc(Oc2ccc([N+](=O)[O-])cc2[N+](=O)[O-])c1,-12,0,-5,1,-2,-26,x
CC(C)c1ccc(NC(=O)COC(=O)C2CC3C=CC2C3)cc1 (stereo unspecified),x,x,2,24,-1,44*,24
CC(=O)c1ccc(S(=O)(=O)Nc2ccc(C(=O)N(C)CC(=O)Nc3cccc(C)c3C)cc2)cc1,0,4,4,7,3,3,x
O=C(COC(=O)C1CC2C=CC1C2)Nc1ccccc1[N+](=O)[O-] (stereo unspecified),x,x,1,13,11,77*,58*
O=C(COC(=O)c1cccc(N2C(=O)c3ccccc3C2=O)c1)Nc1ccccc1,-6,6,5,15,7,70*,71*
Cc1cccc2c(=O)oc(-c3ccccc3Cl)nc12,4,10,4,8,5,49*,40*
NS(=O)(=O)c1cccc(NC(=O)CCC(=O)c2cccs2)c1,1,-3,5,0,-1,2,x
COc1ccc(NC(=O)Nc2ccccc2OC)cc1,-2,-1,6,10,7,2,x
CC(NC(=O)COC(=O)c1cn(-c2ccccc2)nc1-c1cccs1)c1ccccc1 (stereo unspecified),-27,-54,-14,-4,-14,-32,x
CC(=O)N(c1ccccc1)C1SC(=O)N(c2ccccc2)C1=O (stereo unspecified),-2,-3,-2,-1,13,20,x
CCOc1ccc(C(=O)OCC(=O)Nc2cc(C)on2)cc1OCC,-2,-5,6,5,-2,77*,63*
COc1ccccc1N1CCN(/N=C/c2cc(Br)ccc2F)CC1,-4,-6,4,9,2,-5,x
Cc1ccsc1C(=O)OCc1nc2ccccc2c(=O)[nH]1,0,4,2,2,8,38*,26
CN(C)S(=O)(=O)c1cccc(C(=O)Nc2cc(S(=O)(=O)N3CCOCC3)ccc2O)c1,x,x,-3,x,6,50*,50*
CCNc1ccc(C(=O)OCC(=O)NCc2ccccc2Cl)cc1[N+](=O)[O-],1,0,0,0,-7,47*,56*
Cc1ccc(C(=O)O)cc1NC(=S)NC(=O)Cc1ccccc1,2,3,0,3,7,2,x
N/C(=N\OC(=O)CCCc1ccccc1)c1ccccc1,-4,-2,11,3,10,-1,x
SMILES,LYPLA1 inh,LYPLA2 counter,PAFAH1B2 inh,pPAFAH FP inh,PAFAH1B3 inh,PAFAH2 FP inh,PAFAH2 confirm
O=C(ON=C1CCN(S(=O)(=O)c2ccccc2)CC1)c1ccc(F)cc1,-1,2,9,7,5,87*,84*
COC(=O)c1sccc1NC(=O)/C=C/C(=O)O,-4,-2,2,-3,0,3,x
CCOc1ccc(CCNC(=O)COC(=O)/C=C/c2ccccc2)cc1OCC,-2,1,2,0,3,10,x
CCn1c2ccccc2c2cc(/C=N/NC(=O)c3ccc(O)cc3)ccc21,-26,-39,-5,-6,-18,-19,x
CCCOc1cccc(-c2nc3ccccc3c(=O)o2)c1,0,1,2,-16,5,64*,59*
C/C(=N\NC(=O)c1sccc1C)c1ccncc1,1,1,-5,1,9,-2,x
CC(C)n1c(N2CCN(C(=O)N3CCCCC3)CC2)nc2ccccc21,-5,-2,7,8,1,33*,18
COc1ccc(C(=O)N/N=C/c2ccc3cccc(O)c3n2)cc1,-10,-12,0,4,2,35*,12
COc1ccc(C(C)NC(=O)C2CCCC2)cc1OC (stereo unspecified),1,1,1,8,0,-1,x
COc1cc(/C=N/NC(=O)C(=O)NCC2CCCO2)ccc1O (stereo unspecified),4,8,4,-3,-1,-6,x
O=C1CCC(C(=O)Nc2cccc(C(F)(F)F)c2)N1 (stereo unspecified),1,-1,-1,0,9,2,x
O=C(NCCc1ccc(Cl)cc1)C1CC(=O)N(C2CCCC2)C1 (stereo unspecified),3,9,13,1,3,104*,-4
CN(C)c1cccc(C(=O)OCC(=O)NC(=O)NCc2ccccc2)c1,x,x,2,6,10,-2,x
Cc1ccc(C(=O)c2ccccc2C(=O)OCC(=O)NCCc2ccc(Cl)cc2Cl)cc1,-8,-17,5,2,3,46*,49*
COc1ccc(C(=O)N2CC(=O)Nc3ccc(C)cc3C2c2ccccc2)cc1 (stereo unspecified),x,x,5,x,8,3,x
